Source: PubChem BioAssay (NCI)
Compounds without any hit were thinned out: in the full panel of roughly 83,000, 20% have a hit.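 The endpoint reported here, percent growth, reads 100 for growth as untreated, 0 for no net growth and -100 for all cells dead.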 Unmarked numbers belong to inactive results. The source made the active and inactive calls. The calls were made as follows: active = growth percent below 10; inactive = the rest.

Assays:
Test in all cases: NCI-60 one-dose screen, 48 h (100 = growth as untreated, 0 = no growth, -100 = all killed)
Conditions in all cases: 10 µM unless noted
T-47D breast = test system: T-47D breast
BT-549 breast = test system: BT-549 breast
MDA-MB-435 melanoma = test system: MDA-MB-435 melanoma
SW-620 colon = test system: SW-620 colon
MCF7 breast = test system: MCF7 breast
HCT-116 colon = test system: HCT-116 colon
HCC-2998 colon = test system: HCC-2998 colon
KM12 colon = test system: KM12 colon

Row | SMILES | growth (T-47D breast) | growth (BT-549 breast) | growth (MDA-MB-435 melanoma) | growth (SW-620 colon) | growth (MCF7 breast) | growth (HCT-116 colon) | growth (HCC-2998 colon) | growth (KM12 colon)
1 | CCOc1cccc(Nc2nc(N)nc3[nH]c4ccc(O)cc4c23)c1 | 18.8% | 68.8% | 84.2% | 76.1% | 43.1% | 72.9% | 89.8% | 87.6%
2 | Nc1nccc2c1ccn2-c1ccc(NC(=O)c2ccc(N3CCOCC3)c(C(F)(F)F)c2)cc1 | 39% | 26.5% | -8.07% (active) | -32.8% (active) | -18.2% (active) | 4.53% (active) | 39.1% | -41.4% (active)
3 | C=C1C(=O)O[C@H]2[C@H]1CC/C(COC(=O)CCCC(=O)OC/C1=C/CC[C@@]3(C)O[C@H]3[C@H]3OC(=O)C(=C)[C@@H]3CC1)=C\CC[C@@]1(C)O[C@@H]21 | 14.9% | -4.94% (active) | 4.28% (active) | -35.9% (active) | 8.68% (active) | -53% (active) | 64.9% | 26%
4 | COc1ccc(-c2nn(-c3ccc(NC(=O)c4cc(C(F)(F)F)cc(C(F)(F)F)c4)cc3)cc2-c2ccncc2)cc1Cl | 52.9% | 71% | 67.4% | 72.1% | 66.9% | 42.7% | 77.5% | 53.2%
5 | Cn1c(I)c(C#C[Si](C)(C)C)c(=O)[nH]c1=O | 21.9% | 40.7% | 58.7% | -66.5% (active) | 82.1% | -43.1% (active) | -67.1% (active) | 103%
6 | C=C1C(=O)O[C@H]2[C@H]1CC/C(COC(=O)n1ccnc1C)=C\CC[C@@]1(C)O[C@@H]21 | 85% | 97.3% | 99.5% | 85% | 87.8% | 89% | 103% | 103%
7 | C[C@]12CC[C@@H]3c4ccc(O)c(N)c4CC[C@H]3[C@@H]1CC[C@@H]2O | 124% | 99.3% | 108% | 122% | 116% | 89.9% | 120% | 103%
8 | COc1cc2c(/C=C3/C(=O)Nc4ccc(O)cc43)c(Cl)n(Cc3cc(OC)c(OC)c(OC)c3)c2cc1C | 23.5% | -7.31% (active) | 2.91% (active) | 19.3% | 3.36% (active) | 18.1% | 85.5% | 16.3%
9 | CS(=O)(=O)Nc1cccc(-c2ccc3ncnc(Nc4cncc(Cl)c4)c3c2)c1 | -21.9% (active) | 34.8% | 49.9% | 33.2% | 15.6% | 30.4% | 39.2% | 32.7%
10 | CN(C)c1ccc2cc(-c3nc4ccccc4s3)c(N)nc2c1 | 48.5% | 61.8% | 5.06% (active) | 43.6% | 19.7% | 43.8% | 77.6% | 26.9%
11 | COc1cc(C(=O)C[n+]2ccccc2)ccc1OC(C)=O | 103% | 94.5% | 99.8% | 96.9% | 95.6% | 87.6% | 105% | 102%
12 | C/C(=N/O)c1ccc(NC(=O)Cn2nc(-c3ccc(Cl)cc3)nc2N)cc1 | 87% | 116% | 109% | 104% | 84.9% | 107% | 103% | 98.4%
13 | O=C(N/N=C1\SCC(=O)N1c1ccccc1)c1cc(-c2cc3ccccc3o2)nn1-c1ccccc1 | 101% | 101% | 102% | 104% | 99.9% | 96.5% | 176% | 119%
14 | NS(=O)(=O)c1ccc(-n2nc(-c3ccc(Cl)cc3)ccc2=O)cc1 | 95.2% | 92.9% | 43.5% | 93.1% | 86.2% | 99.6% | 102% | 69.7%
15 | Cc1cccc(NC(=O)CCc2ccc(N3C(N)=NC(N)=NC3(C)C)cc2)c1 | 73.1% | 45.8% | 25.9% | 33.5% | 29.3% | 18.9% | 33.3% | 22.7%
16 | Nc1n[nH]c2cccc(C#Cc3cccc(NC(=O)c4cccc(C(F)(F)F)c4)c3)c12 | 25.3% | 46.2% | 30.1% | 46.1% | 39.9% | 9.05% (active) | 26.2% | 38.5%

Row | SMILES | growth (T-47D breast) | growth (BT-549 breast) | growth (MDA-MB-435 melanoma) | growth (SW-620 colon) | growth (MCF7 breast) | growth (HCT-116 colon) | growth (HCC-2998 colon) | growth (KM12 colon)
17 | O=C(Cn1c2ccccc2c2ccncc21)N/N=C/c1cc(O)c(O)c(O)c1 | 98.2% | 107% | 111% | 109% | 106% | 101% | 105% | 95.3%
18 | C=C1C(=O)O[C@H]2[C@H]1CC/C(COC(=O)c1ccc3ccccc3c1)=C\CC[C@@]1(C)O[C@@H]21 | -55.2% (active) | -55.2% (active) | -73.8% (active) | -37.9% (active) | -36.1% (active) | -90.6% (active) | 42% | 32.8%
19 | COc1cc2ncnc(Oc3ccc(NC(=O)Nc4ccc(C5(C#N)CCCC5)cc4)c4ccccc34)c2cc1OC | 64.3% | 86.5% | 43.4% | 53.9% | 55.2% | 30.8% | 107% | 43.7%
20 | COC(=O)Nc1nc2ccc(Sc3ccccc3)cc2[nH]1 | 60.8% | 49.5% | -45.2% (active) | 18.6% | 21.4% | 15% | 0.2% (active) | 3.07% (active)
21 | O=C(NCCNc1nccc(-c2c(-c3cccc(O)c3)nc3sccn23)n1)c1cccc(C(F)(F)F)c1 | 69.5% | 88% | 21.7% | 107% | 75.3% | 74.3% | 117% | 80.9%
22 | CC(/C=C/C=C(\C)[C@H](O)[C@H](C)C(=O)O[C@H]1C[C@H](C)C=C2C=C[C@@]3(C)O[C@@H](O)CC(=O)[C@]3(C)[C@H]21)=C\C=C\C(=O)O | -12.3% (active) | -21.5% (active) | 8.57% (active) | 9.52% (active) | 3.12% (active) | 2.2% (active) | 7.5% (active) | 0.481% (active)
23 | COc1cc(Br)c(-c2nc(-c3ccccc3)c(-c3ccccc3)n2Cc2ccccc2)cc1OC | 35.8% | 75.9% | 59.8% | 73.4% | 38.3% | 30.3% | 67.9% | 49.6%
24 | CC(C)CNCC(=O)Nc1ccc(Cc2ccc(NC(=O)CNCC(C)C)cc2)cc1 | 68% | 51.7% | 88.5% | 77.5% | 43.8% | 36.4% | 36.6% | 67.7%
25 | Nc1ncnc2c1c(C(F)(F)F)cn2[C@@H]1O[C@H](CO)[C@@H](O)[C@H]1O | -0.423% (active) | -10.2% (active) | 12.3% | 5.25% (active) | 7.41% (active) | 8.38% (active) | 7.21% (active) | 4.05% (active)
26 | COc1cc(NC(C)CCCN2C(=O)c3ccccc3C2=O)c2nccc(C)c2c1OC (stereo not drawn) | 78.2% | 113% | 104% | 93.5% | 40.4% | 87.8% | 113% | 97.4%
27 | CC(C)(C)C(=O)Nc1nc2c(s1)CCc1ccn(S(=O)(=O)c3ccccc3)c1-2 | 66.6% | 94.5% | 108% | 101% | 85.9% | 78.7% | 100% | 89.8%
28 | O=C(NCCNc1nccc(-c2c(-c3cccc(O)c3)nc3sccn23)n1)c1cc(N2CCOCC2)cc(C(F)(F)F)c1 | 77.7% | 84.8% | 34.7% | 126% | 85.4% | 78.8% | 109% | 97.3%
29 | COc1ccccc1S(=O)(=O)Nc1ccc2c3c(cc(-c4cnn(C)c4)nc13)C(=O)N2C | 35.5% | 62.6% | 35.2% | 63.2% | 16.5% | 28.2% | 48.2% | 38.2%
30 | CCCCNC(=O)Oc1ccc(/C(=C(/CC)Cc2ccccc2)c2ccc(OCCCN(C)C)cc2)cc1 | 60.7% | 95.4% | 83.3% | 77.3% | 27.9% | 67.9% | 88.3% | 78.3%
31 | C/C(=N/NC(=O)Cn1c2ccccc2c2ccncc21)c1cccs1 | 96.4% | 104% | 110% | 103% | 102% | 100% | 96.9% | 101%
